The values below come from PubChem BioAssay AID720541 (National Center for Advancing Translational Sciences (NCATS), 2013).

Among all 1,300 compounds or so, about 420 (32%) were called active. Another 32% or so got no clear call; they are omitted. Calls come from the whole dose curve; as a rule, active = well fitted inhibition curve with a large enough effect; inconclusive = small, poorly fitted or top-dose-only effect; inactive = no such curve, though single readings can be large or run the other way. This is one part of the list.
Potency is the fitted concentration of half-maximal effect.

The assay concerns the target C-terminal-binding protein 1 (Homo sapiens) (UniProt Q13363). In words: qHTS for Inhibitors of the Phosphatase Activity of Eya2: Carboxyl-terminal binding protein (CtBP) Counterscreen for Cherry-picked Compounds. Note: nearly all actives have a fitted effect of over 65% in size. The following applies: purified protein-protein binding, AlphaScreen, 3 h; series mostly up to 46.1 µM. An excerpt: The Eya protein family is an essential co-activator of the Six1 transcription factor. Six1 is a developmental gene that is abnormally re-expressed in a large percentage of breast cancers. This over-expression plays a causal role in the initiation and metastatic development of breast cancers. The Eya family of protein is also found to contain a unique HAD phosphatase domain with protein tyrosine phosphatase activity which can potentially play a role in Six1-mediated breast tumorigenesis. Recently, Eya2 is found to dephosphorylate the histone variant H2AX and direct cells towards DNA repair instead of apoptosis in the event of DNA damage.
A 1536 well format, fluorescence based qHTS assay was developed and used to target the phosphatase activity of Eya2 (AID 488837). In addition, a CtBP counterscreen was developed using the AlphaScreen technology to evaluate compound selectivity to target […]. The data herein reports the activity of the cherry-picked compounds against the CtBP AlphaScreen. Compounds that are active or have > 100 fold selectivity vs. the Eya2 activity were excluded for further characterization. Inactivity is the desired outcome for the CtBP counterscreen.
NIH Chemical Genomics Center [NCGC]
NIH Molecular Libraries Probe Centers Network [MLPCN]
Assay Submitter (PI): Rui Zhao, University of Colorado Denver
Four microliters of reagent (25 nM GST-E1A, 25 nM CtBP-6x HIS) was dispensed in a 1536 well Greiner plates. Twenty-three nanoliter of test compounds (final concentration of 2.5 nM - 46 uM) and positive control E1A peptide inhibitor (final concentration of 0.14 nM - 4.6 uM) were added to the plates using the Kalypsys pintool equipped with a 1536 pin head. The plates was then incubated at room temperature for 2 hours followed by addition of 1 uL Alpha bead donor / acceptor mix (20 ug/mL final concentration). The assay plates were incubated for additional 1 hour at room temperature and protected from light. The AlphaScreen signal was obtained using the PerkinElmer EnVision plate reader using the 680 nm excitation and 520 - 620 nm emission filters. The data was normalized to the E1A peptide inhibitor for maximum inhibition and DMSO treated wells as negative control.
(In general: qHTS replaces the single test concentration by a dilution series.)
On to `O=C(OCC(=O)c1ccc(Cl)cc1Cl)c1ccccn1`, for which the Potency was 12 µM (active). The result for `O=C(O)c1c(C(=O)N2N=C3/C(=C/c4ccccc4)CCCC3C2c2ccccc2)cccc1[N+](=O)[O-]` (stereo unspecified) reads “inactive”; that for `CN(C)c1ccc(N=c2sc3ccccc3n2C)cc1`, 7.57 µM (active). The result for `Cc1c(CCC(=O)NCCCCCC(=O)O)c(=O)oc2cc3occ(-c4ccccc4)c3cc12` reads 8.49 µM (active). In the case of `COc1ccccc1-c1noc2c1C(=O)N(Cc1cn(-c3ccc(Cl)cc3)nn1)CC2` it was “inactive”; in that of `CCOC(=O)CNC(=O)C1CCCN(c2ncccn2)C1` (stereo unspecified), “inactive”; in that of `O=C(COC(=O)c1cc(-c2cccnc2)nc2ccccc12)Nc1ccc(F)cc1F`, “inactive”. On to `Cc1nc([N+](=O)[O-])cn1CC(O)c1ccc2c(c1)OCO2` (stereo unspecified), for which the Potency result is “inactive”. The result for `CCN(CC)C(=O)c1ccc(O)c(OC)c1` reads “inactive”. The result for `CN(C)c1ccc(/C=C2\C=Cc3cc(N)ccc32)cc1` reads 7.57 µM (active); that for `CC(NC(=O)c1cc2c(s1)CS(=O)(=O)C2)c1ccccc1` (stereo unspecified), “inactive”.

As for `Nc1nc2c(c(=O)[nH]1)C(c1ccccc1)C1=C(N2)c2ccccc2C1=O` (stereo unspecified), the Potency was 1.69 µM (active). As for `COc1ccc(/C=C2\CCc3ccccc3C2=O)cc1CN1CCOCC1`, the Potency was 13.5 µM (active). The result for `O=C(c1cccs1)N1CCC(c2nc3c(nnn3Cc3cccc(Cl)c3)c(=O)[nH]2)CC1` reads 12 µM (active).

For `COc1ccc(N(CC(=O)Nc2nc3ccc(C)cc3s2)S(=O)(=O)c2c(C)nn(C)c2C)cc1`, the Potency result is “inactive”. Turning to `Oc1ccccc1C=NC1CCCCC1N=Cc1ccccc1O` (stereo unspecified), the Potency is 15.1 µM (active).

Turning to `Oc1c(C(c2ccc(Cl)cc2)N2CCCC2)cc(Cl)c2cccnc12` (stereo unspecified), the Potency was 4.78 µM (active). The result for `COc1ccc(CCNc2nc(-c3ccccn3)cs2)cc1OC` reads 7.57 µM (active); that for `C1=Cc2ccccc2/C1=C\c1cc2c3c(c1)CCCN3CCC2`, 8.49 µM (active).

For the molecule `Cn1nnnc1SCC(=O)Nc1ccc2c(c1)OCO2`, the Potency entry is “inactive”. In the case of `CS(=O)(=O)n1nc(OC(=O)c2cccs2)cc1N` it was “inactive”. Turning to `Nc1ccc(N2CCCCC2)c2nonc12`, the Potency is 6.75 µM (active). In the case of `O=C(c1ccc2c(=O)n3c(nc2c1)CCCCC3)N1CCN(c2cccc(Cl)c2)CC1` it was 16.9 µM (active); in that of `CCCC(=O)Nc1ccc(NC(=S)NC(=O)c2cccs2)cc1`, “inactive”; in that of `COc1ccc(NC(=O)CN(C)C(=O)c2cccc(-n3cccc3)c2)cc1`, “inactive”.

Consider `COC(=O)C(Sc1ccc(Cl)cc1)C1SC(=S)N(Cc2ccccc2)C1=O` (stereo unspecified), for which the Potency entry was “inactive”. `CCOC(=O)CN1C(=O)/C(=C2\SC(=S)N(NC(=O)c3cccnc3)C2=O)c2ccccc21`: the Potency was 13.5 µM (active). As to `O=C(Nc1ccc(Nc2ccccc2)cc1)c1ccc(Cl)cc1[N+](=O)[O-]`, the Potency entry was “inactive”. As to `CN(C)CCNc1ccc2nnn3c4ccc(O)cc4c(=O)c1c23`, the Potency is 1.2 µM (active). For the molecule `COc1cc(NC(=O)c2cccs2)c(OC)cc1NC(=O)Cc1ccccc1`, the Potency was 7.57 µM (active). In the case of `O=C(O)c1cccc(N2C(=O)c3cccc(Oc4ccc(Cl)cc4)c3C2=O)c1` it was “inactive”; in that of `COC1=C(Nc2ccc(OC)cc2)C(=O)c2ccccc2C1=O`, 6.75 µM (active); in that of `O=C(CSc1ccc2nnc(-c3ccccn3)n2n1)Nc1ccccc1`, 10.7 µM (active). In the case of `Cc1cccc(C#Cc2ccccc2)n1` it was “inactive”; in that of `COCCn1c(C)cc(C(=O)COC(=O)c2ccccc2Br)c1C`, “inactive”; in that of `Cc1c(NC(=O)c2ccco2)cccc1C(=O)NN1C(=O)c2ccccc2C1=O`, “inactive”. In the case of `CC(=O)Nc1ccc2nc(C3CC3)n(Cc3ccc(Cl)cc3)c(=O)c2c1` it was “inactive”. As to `CC(C)(C)NC(=O)c1cccc(NC(=O)c2ccc(NC(=O)c3ccco3)cc2)c1`, the Potency result was “inactive”. In the case of `Cc1sc2nc3ccc(N4CCCCC4)nn3c(=O)c2c1C` it was 13.5 µM (active). The result for `O=C(CCCl)Nc1cccc2cccnc12` reads 8.49 µM (active); that for `CCOc1ccc(S(=O)(=O)Nc2cc(SCC(=O)O)c(O)c3ccccc23)cc1`, 21.3 µM (active); that for `COc1ccc(N2CCN(C(=O)c3cc(-c4cc(OC)ccc4OC)nc4ccccc34)CC2)cc1`, 13.5 µM (active). The result for `COC(=O)c1ccc(NC(=O)c2ccc3c(c2)C(=O)N(Cc2cccnc2)C3=O)cc1` reads “inactive”; that for `CCCCC(=O)NC(c1ccco1)c1cc(Cl)c2cccnc2c1O` (stereo unspecified), 4.78 µM (active).

For the molecule `COc1ccc(C(=O)Nc2ccc3c(c2)CCCN3C(=O)c2cccs2)c(OC)c1`, the Potency is 7.57 µM (active). In the case of `Cc1ccc(Nc2nnc(SCC(=O)c3c(N)n(C4CC4)c(=O)[nH]c3=O)s2)cc1C` it was “inactive”. In the case of `C=CCn1c(C)cc(C(=O)COc2ccc(N(C)S(=O)(=O)c3ccc(NC(C)=O)cc3)cc2)c1C`, the Potency entry is “inactive”. The result for `CN1CCN(C(c2ccccn2)c2cc(Cl)c3cccnc3c2O)CC1` (stereo unspecified) reads 1.51 µM (active); that for `Cc1cc2nc(/N=C(\N)NC(=O)N3c4ccccc4Sc4ccccc43)nc(C)c2cc1C`, “inactive”; that for `O=C(/C=C\c1ccccc1)Oc1cccc2cccnc12`, 3.38 µM (active). On to `Cc1cn2c(nc(=O)c3cccnc32)s1`, for which the Potency was 12 µM (active). In the case of `O=C(Nc1ccc(F)cc1)c1ccc2[nH]c(=O)c(=O)[nH]c2c1` it was 1.9 µM (active); in that of `COc1cc(/C=C2\SC(=S)N(CCC(=O)Nc3cccc(O)c3)C2=O)cc(OC)c1OC`, “inactive”; in that of `CCOC(=O)c1cc2c(N)c(C(=O)c3ccc(Br)cc3)sc2[nH]c1=O`, 1.9 µM (active). In the case of `COc1ccccc1-n1c(SCC(=O)Nc2cc(C)on2)nc2c(c1=O)SCC2` it was “inactive”; in that of `CN(C)c1ccc(/C=C/c2ccnc3ccc(-c4ccccc4)cc23)cc1`, 12 µM (active); in that of `O=S(=O)(c1ccc(Cl)s1)N1CCc2ccccc2C1`, “inactive”. In the case of `COc1ccccc1NC(=O)c1ccc(NC(=O)Cc2n[nH]c(=O)c3ccccc23)cc1` it was “inactive”. As for `O=S(=O)(Nc1nnc(-c2ccccc2)s1)c1ccc(Cl)cc1`, the Potency was 16.9 µM (active). The result for `O=c1c(CO)cc(CO)cc(CO)c1O` reads 9.53 µM (active); that for `COc1cc(NC(=O)c2ccc(S(=O)(=O)N(C)c3ccccc3)cc2)cc(OC)c1`, “inactive”.
